From the supplement of paper PMC6555819

Experiments:
Experiment in all cases: PBM binding z-score (relative to random genomic background probes); higher = stronger binding; sequences stand for … in GC…GCGATTGACAGCGTAGAATGAAGG
[1] = tested on: RARb homodimer (NR concentration 270 nM)
Method in brief: (§1)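 The probes on custom Agilent 4×180K protein-binding microarrays were double-stranded, with 34-nt variable regions bearing direct-repeat seeds, single-nucleotide variants, half-site ablations and random human genomic background sequences. Incubation lasted 1 h with ligand-free nuclear receptor dimers in PBS pH 7.4, 2% milk, 0.02% Triton X-100, 1 mM DTT, 0.2 mg/mL BSA and 0.4 mg/ml salmon testes DNA. Antibodies against each partner (one per run) detected bound dimers, and fluorescence scans were regression-normalized. Binding z-scores take the random background probes as reference.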

[2] = tested on: RARg:RXRa (NR concentration 270 nM, RXRa partner concentration 90 nM)
Method in brief: as §1

[3] = tested on: RARg homodimer (NR concentration 270 nM)
Method in brief: as §1

[4] = tested on: RXRa DBDmut IVT, anti-RXR (DBD mutation: RXRa K156A/R161A, NR concentration 90 nM)
Method in brief: as §1

[5] = tested on: RXRa homodimer (NR concentration 180 nM)
Method in brief: as §1

[6] = tested on: THRa:RXRa (NR concentration 90 nM, RXRa partner concentration 90 nM)
Method in brief: as §1

[7] = tested on: THRa homodimer (NR concentration 90 nM)
Method in brief: as §1

[8] = tested on: VDR homodimer (NR concentration 270 nM)
Method in brief: as §1

| Sequence | PBM binding z-score [1] | PBM binding z-score [2] | PBM binding z-score [3] | PBM binding z-score [4] | PBM binding z-score [5] | PBM binding z-score [6] | PBM binding z-score [7] | PBM binding z-score [8] |
| --- | --- | --- | --- | --- | --- | --- | --- | --- |
| CGTCCAAGATCAAGGTCAGTGAAAGAGACTCGAA | 2.88 | 2.83 | 3.03 | 1.15 | 2.01 | 2.86 | 1.63 | 0.979 |
| CCTAGTTGGTCAAGGTCACACACGCTATAGGTAC | 4.21 | 4.84 | 4.85 | 2.36 | 5 | 4.11 | 4.42 | 4.32 |
| TCTCTTAGTTGATTAGGGCAACCGAAACAGCGGA | 0.99 | 0.874 | 0.649 | 1.47 | 0.82 | 0.934 | 0.61 | 0.608 |
| CCTACTGGGCCAAAAAGGTCCTTGATGCCGATAA | 0.795 | -0.28 | -0.148 | -0.722 | -0.259 | -0.265 | -0.242 | -0.393 |
| AGAATAAGGTTACCAAAGATCAGGGAAACGCTTG | 1.1 | 2.06 | 2 | 0.391 | 2.36 | 2.69 | 0.914 | 0.232 |
| TGAATGAGGTTATAAGATCCGGGAACGTTGCAAA | 0.199 | 1.19 | 0.881 | 0.792 | 1.78 | 1.7 | 0.151 | 0.411 |
| ACTAGCAGGCCAACGGTCACTCAAGATTAGTCCG | 1.57 | 0.906 | 1.57 | -0.139 | 0.345 | -0.135 | -0.434 | -0.593 |
| GGAACGATGGCAAAGTTGATAGCATCTGTCGACG | -0.537 | -0.206 | 0.0205 | -0.199 | -0.104 | -0.533 | -1.03 | -0.827 |
| CTCGAAAGGTCGCTTGAGGTGAGTATACGGATAA | 2.86 | 3.95 | 3.9 | 1.89 | 3.66 | 5.16 | 1.09 | 0.912 |
| CTACCAAGGTGAGCAAGGTCGTTGATTACTATTC | 1.65 | 0.951 | 0.78 | 0.939 | 1.03 | 2.77 | 1.29 | 1.42 |
| ACTATTAGTTGAGACGAGGGCCACCGATAGGTTG | 0.318 | 0.392 | 0.514 | 0.0416 | 0.26 | -0.0155 | -0.379 | -0.0608 |
| GCTGCTCGGTCAGGTTGGTCAGCTAACGGGTACG | 1.53 | 0.691 | 2.11 | -0.37 | -0.405 | -0.155 | -0.287 | -0.476 |
| ACTATTAGTTGACTTATGGCAACCGATACGACGC | 0.102 | 0.814 | 0.872 | 0.726 | 0.823 | 0.347 | -0.0591 | 0.143 |
| CTCGAAAGGTCGTGCTCAGGGGAGTATACCAAAC | 2.53 | 4.03 | 3.44 | 2.02 | 4 | 2.77 | 0.415 | 1.13 |
| ATCTCTAGGTAAAGATAGTTTAGTGAATGCAAAT | 0.204 | 0.354 | 0.533 | -0.0109 | 0.0812 | 0.487 | 0.117 | 0.358 |
| TAAATGAGGTTATAAGATCAGGGAACGTTGCAAA | 0.147 | 1.79 | 0.975 | 1.21 | 2.24 | 1.9 | 0.348 | 0.859 |
| AGTCAAAGTTCACCTAGGTAACGTAAGATATGCT | 4.16 | 5.65 | 6.29 | 4.26 | 4.86 | 3.51 | 0.406 | 3.86 |
| ACTAGCAGGCCAAGTTTGGGTTACTCAAACAAAG | 0.5 | 0.339 | 0.295 | -0.22 | -0.21 | 0.547 | -0.383 | -0.21 |
| ATCGAAAGGTCGACGAGGTGAGTATACACCGTTT | 3.04 | 4.03 | 3.9 | 1.38 | 4.46 | 3.84 | 0.669 | 0.929 |
| TCGAGTAGGTTAGGTGCATTCAGAATGGCGTCGA | 0.197 | -0.25 | -0.0841 | 1.04 | 0.1 | -0.142 | -0.111 | 1.47 |
| TCATATAGGTAATACAGGTGAAAGTGGGCATCTA | 0.844 | 0.777 | 0.705 | 2.06 | 1.3 | 0.901 | 0.52 | 0.577 |
| ATCTCTGGGTAAAGTTCAGTGAAAGATCGATAGA | 2.68 | 2.19 | 2.4 | 1.43 | 1.57 | 1.11 | 0.412 | 1.62 |
| CGAACTAGGTCAATGACAGGACAGTGAATAGTAA | 2.71 | 4.32 | 4.46 | 1.49 | 2.17 | 2.62 | 0.35 | 0.409 |
| CTTATTAGTTGACCATAAGGGCAACCGAAGCTCG | 2.23 | 1.24 | 1.13 | 0.578 | 0.722 | 2.04 | 1.36 | 0.553 |
| TAGCCTAGGTTATTGGGCCAGTATAGTACGCATC | 0.536 | 0.395 | 0.586 | -0.294 | 0.452 | 0.29 | -0.377 | -0.529 |
| GCTTGTAGATCAAGGTTAACAAAGACTAAGCTAA | 0.609 | 0.795 | 0.37 | 0.051 | 1.05 | 1.49 | -0.000318 | -0.118 |
